# ± gives the standard deviation of the averaged measurements.
# Assays:
# Assay in all cases: promoter activity interaction Z-score (Lux/OD deviation from empty-vector control); higher = stronger promoter induction by the compound
# [1] = test system: E. coli BW25113 acrABp lux reporter
# How it was run: (§1)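 Low-copy luxCDABE promoter reporters were carried by E. coli BW25113, either wild type or lacking one of three genes, grown in 40 µl LB Lennox in 384-well plates at 37°C. Each compound was run at four 1:2 dilutions in biological duplicates, with OD600 and luminescence read every 30 min for 12 h. Integration used 0–8 h for wild type and 1–9 h for deletion strains, and wells under 10% of the median growth value were removed. Luminescence normalised to growth was fitted against a control, and the Z-transformed residual is the score.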
# [2] = test system: E. coli BW25113 marRABp lux reporter
# How it was run: as §1
# [3] = test system: E. coli BW25113 micFp lux reporter
# How it was run: as §1
# [4] = test system: E. coli BW25113 ompFp lux reporter
# How it was run: as §1
# [5] = test system: E. coli BW25113 robp lux reporter
# How it was run: as §1
# [6] = test system: E. coli BW25113 soxSp lux reporter
# How it was run: as §1
# [7] = test system: E. coli BW25113 tolCp lux reporter
# How it was run: as §1
# [8] = 0.011 µg/ml, genetic background: wild type
# [9] = 0.011 µg/ml, genetic background: ΔmarA
# [10] = 0.011 µg/ml, genetic background: Δrob
# [11] = 0.011 µg/ml, genetic background: ΔsoxS
# [12] = 0.022 µg/ml, genetic background: wild type
# [13] = 0.022 µg/ml, genetic background: ΔmarA
# [14] = 0.022 µg/ml, genetic background: Δrob
# [15] = 0.022 µg/ml, genetic background: ΔsoxS
# [16] = 0.044 µg/ml, genetic background: wild type
# [17] = 0.044 µg/ml, genetic background: ΔsoxS
structure (smiles),measurement,setting,value
COc1c(N2C[C@@H]3CCCN[C@@H]3C2)c(F)cc2c(=O)c(C(=O)O)cn(C3CC3)c12 [Moxifloxacin],promoter activity interaction Z-score,[1]; [8],0.0749 ± 0.025
same,promoter activity interaction Z-score,[1]; [9],-0.567 ± 0.78
same,promoter activity interaction Z-score,[1]; [10],0.0419 ± 0.7
same,promoter activity interaction Z-score,[1]; [11],0.247 ± 0.25
same,promoter activity interaction Z-score,[1]; [12],0.793 ± 0.42
same,promoter activity interaction Z-score,[1]; [13],1.07 ± 0.44
same,promoter activity interaction Z-score,[1]; [14],0.898 ± 1.1
same,promoter activity interaction Z-score,[1]; [15],0.353 ± 0.12
same,promoter activity interaction Z-score,[1]; [16],3.94
same,promoter activity interaction Z-score,[1]; [17],2.12 ± 1.1
same,promoter activity interaction Z-score,[2]; [8],0.044 ± 0.089
same,promoter activity interaction Z-score,[2]; [9],0.14 ± 0.15
same,promoter activity interaction Z-score,[2]; [10],-0.0981 ± 0.19
same,promoter activity interaction Z-score,[2]; [11],0.00173 ± 0.15
same,promoter activity interaction Z-score,[2]; [12],0.5 ± 0.56
same,promoter activity interaction Z-score,[2]; [13],1.62 ± 0.86
same,promoter activity interaction Z-score,[2]; [14],0.689 ± 0.17
same,promoter activity interaction Z-score,[2]; [15],0.0296 ± 0.046
same,promoter activity interaction Z-score,[2]; [16],4.34 ± 1.7
same,promoter activity interaction Z-score,[2]; [17],2.52 ± 1.1
same,promoter activity interaction Z-score,[3]; [8],-0.2 ± 0.019
same,promoter activity interaction Z-score,[3]; [9],0.154 ± 0.019
same,promoter activity interaction Z-score,[3]; [10],0.0249 ± 0.077
same,promoter activity interaction Z-score,[3]; [11],-0.0364 ± 0.073
same,promoter activity interaction Z-score,[3]; [12],-0.17 ± 0.072
same,promoter activity interaction Z-score,[3]; [13],0.371 ± 0.036
same,promoter activity interaction Z-score,[3]; [14],0.129 ± 0.04
same,promoter activity interaction Z-score,[3]; [15],0.0515 ± 0.087
same,promoter activity interaction Z-score,[3]; [16],-0.648 ± 0.45
same,promoter activity interaction Z-score,[3]; [17],-0.721 ± 0.42
same,promoter activity interaction Z-score,[4]; [8],0.138 ± 0.022
same,promoter activity interaction Z-score,[4]; [9],-0.0717 ± 0.18
same,promoter activity interaction Z-score,[4]; [10],0.0886 ± 0.25
same,promoter activity interaction Z-score,[4]; [11],0.123 ± 0.17
same,promoter activity interaction Z-score,[4]; [12],0.271 ± 0.48
same,promoter activity interaction Z-score,[4]; [13],0.695 ± 0.25
same,promoter activity interaction Z-score,[4]; [14],0.555 ± 0.53
same,promoter activity interaction Z-score,[4]; [15],0.184 ± 0.35
same,promoter activity interaction Z-score,[4]; [16],-0.0419 ± 2.9
same,promoter activity interaction Z-score,[5]; [8],1.08 ± 0.33
same,promoter activity interaction Z-score,[5]; [9],0.716 ± 0.13
same,promoter activity interaction Z-score,[5]; [10],0.563 ± 0.16
same,promoter activity interaction Z-score,[5]; [11],0.0805 ± 0.38
same,promoter activity interaction Z-score,[5]; [12],0.311 ± 0.14
same,promoter activity interaction Z-score,[5]; [13],0.295 ± 0.073
same,promoter activity interaction Z-score,[5]; [14],0.251 ± 0.47
same,promoter activity interaction Z-score,[5]; [15],0.687 ± 0.83
same,promoter activity interaction Z-score,[5]; [16],-1.23 ± 0.75
same,promoter activity interaction Z-score,[5]; [17],1.18 ± 0.81
same,promoter activity interaction Z-score,[6]; [8],0.023 ± 0.037
same,promoter activity interaction Z-score,[6]; [9],-0.096 ± 0.089
same,promoter activity interaction Z-score,[6]; [10],0.0641 ± 0.18
same,promoter activity interaction Z-score,[6]; [11],0.135 ± 0.027
same,promoter activity interaction Z-score,[6]; [12],0.0383 ± 0.078
same,promoter activity interaction Z-score,[6]; [13],-0.0462 ± 0.065
same,promoter activity interaction Z-score,[6]; [14],-0.139 ± 0.043
same,promoter activity interaction Z-score,[6]; [15],0.616 ± 0.023
same,promoter activity interaction Z-score,[6]; [16],0.204 ± 0.017
same,promoter activity interaction Z-score,[6]; [17],2.34 ± 1.4
same,promoter activity interaction Z-score,[7]; [8],0.549 ± 0.068
same,promoter activity interaction Z-score,[7]; [9],-0.242 ± 0.2
same,promoter activity interaction Z-score,[7]; [10],-0.0406 ± 1.1
same,promoter activity interaction Z-score,[7]; [11],0.127 ± 0.0073
same,promoter activity interaction Z-score,[7]; [12],-0.356 ± 0.14
same,promoter activity interaction Z-score,[7]; [13],-0.296 ± 0.43
same,promoter activity interaction Z-score,[7]; [14],-0.0729 ± 0.065
same,promoter activity interaction Z-score,[7]; [15],1.75 ± 2.6
same,promoter activity interaction Z-score,[7]; [16],0.111 ± 0.07
same,promoter activity interaction Z-score,[7]; [17],0.782 ± 1.2

# Source: the supplement of paper PMC12282887
